# Measured values: the supplement of paper PMC10849652
# The full data set covers some 7,900 targets. This sample favours those with a hit. About 0.6% of all pairs of compound and target were hits. Unmarked numbers belong to inactive results.
# Columns and labels:
# Assay in all cases: log2 fold change, soluble protein after heating vs DMSO (PISA); higher = thermal stabilisation; K562 cells, 10 uM, 30 min; active = over 0.2 and 3.5 SD of the protein, either way, in both replicates (recomputed)
# [1] = compound: COC1=CC=C(C=C1)CN2C=CC3=C2C=C(C=C3)C(=O)NO
# In short: (§1)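 Values are thermal stability changes relative to control samples and are taken from duplicates. They are stated as log2 fold changes. Before quantification by TMTpro 16plex LC-MS/MS with equalised channel sums, K562 cells at 2×10^6 cells/mL were treated with 10 μM compound for 30 min, heated in aliquots for 3 min across 48°C-58°C, pooled, extracted in PBS with 0.5% NP-40 at 4°C, and centrifuged at 21,000xg for 90 min to give the soluble supernatant.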
# [2] = compound: CON(C)C(=O)N1N=C(c2cc(F)ccc2F)S[C@@]1(CCCN)c1ccccc1 [filanesib]
# In short: as §1
# [3] = compound: CO[C@H]1C[C@@H]2CC[C@@H](C)[C@@](O)(O2)C(=O)C(=O)N2CCCC[C@H]2C(=O)O[C@H]([C@H](C)C[C@@H]2CC[C@H](n3cnnn3)[C@H](OC)C2)CC(=O)[C@H](C)/C=C(\C)[C@@H](O)[C@@H](OC)C(=O)[C@H](C)C[C@H](C)/C=C/C=C/C=C/1C [zotarolimus]
# In short: as §1
# [4] = compound: COc1cc(C(=O)O)ccc1NC(=O)[C@@H]1N[C@@H](CC(C)(C)C)[C@](C#N)(c2ccc(Cl)cc2F)[C@H]1c1cccc(Cl)c1F [idasanutlin]
# In short: as §1
# [5] = compound: COc1cc(Nc2ncc3c(n2)-c2ccc(Cl)cc2C(c2c(F)cccc2OC)=NC3)ccc1C(=O)O [alisertib]
# In short: as §1
# [6] = compound: COc1cc2nc(-c3cc(F)ccc3O)nc(N[C@@H]3CNC[C@H]3C(C)(C)O)c2cc1OC
# In short: as §1
# [7] = compound: COc1cc2ncnc(Nc3ccc(F)c(Cl)c3)c2cc1OCCCN1CCOCC1 [gefitinib]
# In short: as §1
# [8] = compound: COc1cccc2cc(-c3nc([C@H]4CC[C@H](C(=O)O)CC4)n4ncnc(N)c34)[nH]c12
# In short: as §1
# [9] = compound: CS(=O)(=O)CCNCc1ccc(-c2ccc3ncnc(Nc4ccc(OCc5cccc(F)c5)c(Cl)c4)c3c2)o1 [lapatinib]
# In short: as §1
# [10] = compound: CS(=O)(=O)N1CCN(Cc2cc3nc(-c4cccc5[nH]ncc45)nc(N4CCOCC4)c3s2)CC1 [pictilisib]
# In short: as §1
# [11] = compound: CS(=O)(=O)c1ccc(-c2cnc(N)c(C(=O)Nc3ccccc3)n2)cc1
# In short: as §1
# [12] = compound: C[C@@H](Oc1cc(-c2cnn(C3CCNCC3)c2)cnc1N)c1c(Cl)ccc(F)c1Cl [crizotinib]
# In short: as §1
# [13] = compound: C[C@@H]1COCCN1C2=NC(=NC(=C2)C3(CC3)S(=O)(=O)C)C4=C5C=CNC5=CC=C4
# In short: as §1
# [14] = compound: C[C@H](C1=CC=C(C=C1)C(=O)NC2=C3C=CNC3=NC=C2)N
# In short: as §1
# [15] = compound: C[C@H](Nc1ncnc2nc[nH]c12)c1cc2cccc(Cl)c2c(=O)n1-c1ccccc1 [duvelisib]
# In short: as §1
# [16] = compound: Cc1cc(Nc2cc(CN3CCOCC3)c3nc(C)c(Cc4ccc(Cl)cc4F)n3n2)n[nH]1 [gandotinib]
# In short: as §1
# [17] = compound: Cc1cc(Nc2cc(N3CCN(C)CC3)nc(Sc3ccc(NC(=O)C4CC4)cc3)n2)n[nH]1 [tozasertib]
# In short: as §1
# [18] = compound: Cc1cc(SCc2sc(-c3ccc(C(F)(F)F)cc3)nc2C)ccc1OCC(=O)O
# In short: as §1
# [19] = compound: Cc1ccc(-n2nc(C(C)(C)C)cc2NC(=O)Nc2ccc(OCCN3CCOCC3)c3ccccc23)cc1 [doramapimod]
# In short: as §1
# [20] = compound: Cc1ccc(C(=O)N(CCCN)[C@@H](c2nc3cc(Cl)ccc3c(=O)n2Cc2ccccc2)C(C)C)cc1 [ispinesib]
# In short: as §1
# UniProt Q9Y2X3, sequence (Q9Y2X3 whole entry, looked up): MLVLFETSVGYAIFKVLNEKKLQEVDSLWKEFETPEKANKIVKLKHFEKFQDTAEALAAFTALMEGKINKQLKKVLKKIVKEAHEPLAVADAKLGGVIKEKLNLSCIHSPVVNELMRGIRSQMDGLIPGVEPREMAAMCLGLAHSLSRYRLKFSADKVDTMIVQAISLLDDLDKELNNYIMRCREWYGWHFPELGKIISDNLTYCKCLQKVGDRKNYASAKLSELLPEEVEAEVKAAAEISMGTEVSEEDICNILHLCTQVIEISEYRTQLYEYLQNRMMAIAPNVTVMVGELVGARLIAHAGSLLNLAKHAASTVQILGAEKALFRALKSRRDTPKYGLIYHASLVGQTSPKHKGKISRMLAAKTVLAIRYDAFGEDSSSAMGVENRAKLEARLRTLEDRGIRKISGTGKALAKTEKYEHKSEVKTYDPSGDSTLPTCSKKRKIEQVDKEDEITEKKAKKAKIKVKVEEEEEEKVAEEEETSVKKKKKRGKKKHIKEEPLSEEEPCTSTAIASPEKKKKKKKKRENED
# UniProt Q8N573, sequence (Q8N573 whole entry, looked up): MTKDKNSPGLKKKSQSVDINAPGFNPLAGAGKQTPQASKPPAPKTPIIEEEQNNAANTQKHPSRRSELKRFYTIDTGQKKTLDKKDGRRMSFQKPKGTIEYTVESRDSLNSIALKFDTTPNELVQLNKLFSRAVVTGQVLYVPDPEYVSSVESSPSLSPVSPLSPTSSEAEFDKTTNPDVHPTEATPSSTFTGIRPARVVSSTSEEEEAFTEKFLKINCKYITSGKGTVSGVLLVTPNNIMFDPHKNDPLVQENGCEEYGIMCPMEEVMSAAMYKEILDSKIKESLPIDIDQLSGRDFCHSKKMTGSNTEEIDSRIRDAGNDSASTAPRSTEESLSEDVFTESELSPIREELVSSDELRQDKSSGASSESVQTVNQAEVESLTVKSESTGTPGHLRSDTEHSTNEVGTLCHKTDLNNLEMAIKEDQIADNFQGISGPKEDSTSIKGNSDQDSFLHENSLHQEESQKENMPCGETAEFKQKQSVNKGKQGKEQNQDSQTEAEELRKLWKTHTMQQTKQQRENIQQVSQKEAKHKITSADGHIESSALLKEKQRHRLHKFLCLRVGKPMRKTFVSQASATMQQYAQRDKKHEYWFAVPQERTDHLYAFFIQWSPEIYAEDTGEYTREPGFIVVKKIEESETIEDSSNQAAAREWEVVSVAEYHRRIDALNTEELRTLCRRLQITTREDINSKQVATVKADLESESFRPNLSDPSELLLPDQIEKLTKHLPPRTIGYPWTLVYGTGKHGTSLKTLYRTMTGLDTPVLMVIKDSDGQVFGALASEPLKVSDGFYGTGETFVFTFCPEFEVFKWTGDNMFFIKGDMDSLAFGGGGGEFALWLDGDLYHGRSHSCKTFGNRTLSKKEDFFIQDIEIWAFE
# UniProt Q13153, sequence (Q13153 whole entry, looked up): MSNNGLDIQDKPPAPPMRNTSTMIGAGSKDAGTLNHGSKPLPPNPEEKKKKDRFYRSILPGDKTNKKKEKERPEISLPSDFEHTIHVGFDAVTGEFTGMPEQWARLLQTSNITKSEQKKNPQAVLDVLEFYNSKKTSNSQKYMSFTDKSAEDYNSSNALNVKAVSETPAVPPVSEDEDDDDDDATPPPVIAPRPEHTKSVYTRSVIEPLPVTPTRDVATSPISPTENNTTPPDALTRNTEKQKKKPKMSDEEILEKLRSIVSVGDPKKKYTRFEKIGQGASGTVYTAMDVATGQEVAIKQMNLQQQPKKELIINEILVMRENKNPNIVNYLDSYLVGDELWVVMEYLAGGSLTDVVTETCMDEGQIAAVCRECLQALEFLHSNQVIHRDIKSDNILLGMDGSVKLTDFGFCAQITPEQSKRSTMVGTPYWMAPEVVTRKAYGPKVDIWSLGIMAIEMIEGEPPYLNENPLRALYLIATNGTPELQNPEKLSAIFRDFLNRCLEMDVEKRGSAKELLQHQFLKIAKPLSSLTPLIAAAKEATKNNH
# UniProt Q14980, sequence (Q14980 whole entry, looked up): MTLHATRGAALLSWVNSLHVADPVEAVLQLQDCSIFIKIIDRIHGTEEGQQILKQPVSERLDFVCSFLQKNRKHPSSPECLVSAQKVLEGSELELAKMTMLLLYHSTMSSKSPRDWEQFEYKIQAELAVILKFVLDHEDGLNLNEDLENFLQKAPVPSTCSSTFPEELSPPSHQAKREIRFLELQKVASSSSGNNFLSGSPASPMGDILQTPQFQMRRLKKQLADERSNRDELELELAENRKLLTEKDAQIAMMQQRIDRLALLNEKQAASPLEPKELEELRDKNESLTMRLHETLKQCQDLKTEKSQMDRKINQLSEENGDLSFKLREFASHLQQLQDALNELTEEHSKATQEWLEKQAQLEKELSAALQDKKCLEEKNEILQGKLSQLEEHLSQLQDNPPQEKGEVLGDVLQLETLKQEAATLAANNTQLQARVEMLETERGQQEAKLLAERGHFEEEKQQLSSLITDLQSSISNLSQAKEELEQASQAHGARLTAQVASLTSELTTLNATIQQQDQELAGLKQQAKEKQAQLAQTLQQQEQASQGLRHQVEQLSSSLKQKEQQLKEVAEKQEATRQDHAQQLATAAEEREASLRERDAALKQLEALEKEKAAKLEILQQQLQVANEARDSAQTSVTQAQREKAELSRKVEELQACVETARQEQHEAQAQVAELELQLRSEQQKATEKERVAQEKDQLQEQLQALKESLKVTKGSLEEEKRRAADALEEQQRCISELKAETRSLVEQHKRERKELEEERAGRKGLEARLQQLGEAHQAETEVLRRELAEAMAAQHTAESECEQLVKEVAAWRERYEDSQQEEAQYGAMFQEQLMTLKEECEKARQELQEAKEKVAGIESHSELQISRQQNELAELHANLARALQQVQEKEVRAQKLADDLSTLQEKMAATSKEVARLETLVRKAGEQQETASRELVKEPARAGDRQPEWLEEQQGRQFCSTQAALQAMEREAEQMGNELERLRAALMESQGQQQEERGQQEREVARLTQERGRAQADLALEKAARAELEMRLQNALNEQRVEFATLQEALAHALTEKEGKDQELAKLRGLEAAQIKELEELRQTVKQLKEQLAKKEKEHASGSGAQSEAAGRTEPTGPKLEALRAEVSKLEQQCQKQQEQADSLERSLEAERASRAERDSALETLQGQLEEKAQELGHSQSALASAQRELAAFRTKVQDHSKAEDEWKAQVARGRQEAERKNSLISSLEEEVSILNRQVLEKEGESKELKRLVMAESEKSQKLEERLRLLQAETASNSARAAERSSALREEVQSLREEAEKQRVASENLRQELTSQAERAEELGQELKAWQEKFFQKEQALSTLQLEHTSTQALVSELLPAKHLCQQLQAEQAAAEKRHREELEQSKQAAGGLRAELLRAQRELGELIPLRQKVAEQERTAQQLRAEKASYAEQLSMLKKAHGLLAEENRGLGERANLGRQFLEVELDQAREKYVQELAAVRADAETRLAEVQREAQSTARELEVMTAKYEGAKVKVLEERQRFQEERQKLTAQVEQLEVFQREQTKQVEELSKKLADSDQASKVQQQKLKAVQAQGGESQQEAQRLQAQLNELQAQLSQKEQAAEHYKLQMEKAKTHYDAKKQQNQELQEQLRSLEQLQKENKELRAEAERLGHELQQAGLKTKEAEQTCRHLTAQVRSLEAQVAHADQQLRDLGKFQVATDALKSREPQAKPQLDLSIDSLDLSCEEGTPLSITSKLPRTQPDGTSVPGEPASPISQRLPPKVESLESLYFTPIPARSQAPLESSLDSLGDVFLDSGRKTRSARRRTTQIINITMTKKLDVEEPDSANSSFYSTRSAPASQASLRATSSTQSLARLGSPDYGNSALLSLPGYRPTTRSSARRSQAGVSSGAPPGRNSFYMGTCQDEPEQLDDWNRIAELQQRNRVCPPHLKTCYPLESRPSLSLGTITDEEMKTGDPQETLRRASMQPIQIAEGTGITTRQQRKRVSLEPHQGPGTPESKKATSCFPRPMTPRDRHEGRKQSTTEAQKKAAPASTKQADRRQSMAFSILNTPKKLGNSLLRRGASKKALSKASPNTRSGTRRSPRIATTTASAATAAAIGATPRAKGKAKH
# UniProt Q8NI08, sequence (Q8NI08 whole entry, looked up): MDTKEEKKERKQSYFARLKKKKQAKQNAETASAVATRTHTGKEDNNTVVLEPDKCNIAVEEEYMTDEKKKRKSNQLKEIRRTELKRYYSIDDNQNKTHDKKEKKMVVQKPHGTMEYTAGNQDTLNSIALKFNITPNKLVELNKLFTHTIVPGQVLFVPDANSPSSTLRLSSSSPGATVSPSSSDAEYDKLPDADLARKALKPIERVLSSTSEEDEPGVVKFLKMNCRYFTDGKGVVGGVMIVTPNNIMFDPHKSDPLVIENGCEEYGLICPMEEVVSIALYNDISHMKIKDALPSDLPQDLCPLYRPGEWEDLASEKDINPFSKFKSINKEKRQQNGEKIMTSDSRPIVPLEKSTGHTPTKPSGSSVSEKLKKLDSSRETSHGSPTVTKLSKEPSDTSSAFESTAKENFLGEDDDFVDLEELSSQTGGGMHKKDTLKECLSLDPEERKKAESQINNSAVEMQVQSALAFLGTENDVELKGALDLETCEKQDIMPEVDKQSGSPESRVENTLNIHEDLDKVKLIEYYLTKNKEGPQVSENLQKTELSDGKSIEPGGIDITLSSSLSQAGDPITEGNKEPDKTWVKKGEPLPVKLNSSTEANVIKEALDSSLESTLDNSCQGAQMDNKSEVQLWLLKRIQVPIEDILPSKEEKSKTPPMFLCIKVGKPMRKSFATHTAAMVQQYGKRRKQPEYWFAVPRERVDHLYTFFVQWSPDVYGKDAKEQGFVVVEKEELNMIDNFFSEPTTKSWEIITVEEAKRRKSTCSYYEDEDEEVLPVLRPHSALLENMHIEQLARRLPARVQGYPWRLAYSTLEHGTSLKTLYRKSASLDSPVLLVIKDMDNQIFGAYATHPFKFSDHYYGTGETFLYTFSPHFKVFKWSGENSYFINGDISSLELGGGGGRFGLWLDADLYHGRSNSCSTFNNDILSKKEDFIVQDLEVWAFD
Target,log2 fold change [1],log2 fold change [2],log2 fold change [3],log2 fold change [4],log2 fold change [5],log2 fold change [6],log2 fold change [7],log2 fold change [8],log2 fold change [9],log2 fold change [10],log2 fold change [11],log2 fold change [12],log2 fold change [13],log2 fold change [14],log2 fold change [15],log2 fold change [16],log2 fold change [17],log2 fold change [18],log2 fold change [19],log2 fold change [20]
"NA, A0A096LPI6",0.008,-0.044,0.019,-0.014,-0.034,-0.123,0.018,0.074,0.029,-0.02,-0.014,0.079,0.03,-0.015,0.018,0.04,-0.034,-0.051,-0.038,0.047
NR2C2AP isoform 2 (UniProt Q86WQ0),0.101,0.01,-0.014,-0.062,-0.066,-0.034,-0.01,0.093,-0.011,0.08,0.085,0.011,0.138,0.025,0.044,-0.035,0.08,0.01,-0.17,0.285 (active)
OXR1 (UniProt Q8N573),-0.018,-0.078,0.009,-0.014,-0.059,0.034,0.003,0.018,0.011,0.164,0.02,-0.074,0.014,-0.048,0.063,0,0.021,-0.011,0.001,-0.095
MT-ND4 (UniProt P03905),-0.021,-0.009,-0.069,-0.147,-0.02,-0.088,0.003,0.046,0.013,-0.214,-0.107,0.008,0.052,-0.148,0.079,-0.104,0.06,-0.066,0,0.118
NUMA1 (UniProt Q14980),0.002,0.266,0.13,0.07,-0.088,-0.223,-0.001,-0.247,0.062,0.021,0.117,-0.001,-0.071,0.089,-0.073,-0.066,0.108,0.07,0.178,-0.089
OSTC (UniProt Q9NRP0),-0.05,-0.171,-0.105,-0.041,-0.101,-0.184,0.018,0.026,-0.041,0.162,0.044,-0.047,0.132,-0.089,0.041,-0.112,-0.001,-0.042,0.028,-0.117
MT-ATP6 (UniProt P00846),-0.018,-0.036,-0.022,-0.084,-0.05,0.133,0.05,0.055,-0.105,0.208,0.041,0.355,0.225,0.135,0.153,0.143,0.045,-0.081,-0.038,0.076
NCOA7 (UniProt Q8NI08),-0.043,-0.046,0.035,-0.034,-0.034,0.043,-0.014,0.014,0.01,-0.045,-0.003,-0.17,0.012,-0.034,0.091,-0.238 (active),-0.052,0.031,0.082,-0.037
PAK1 isoform 2 (UniProt Q13153),0.178,0.04,0.003,-0.155,0.086,-0.007,-0.025,-0.098,-0.015,0.183,0.009,0.054,0.063,-0.308 (active),0.09,-0.098,-0.076,0.056,-0.155,0.084
MRPS10 (UniProt P82664),-0.041,0.045,0.08,-0.088,-0.014,-0.017,-0.042,0.012,0.069,-0.112,0.028,0.005,-0.033,0.08,-0.005,0.019,0.002,0.002,0.029,-0.265 (active)
NDUFS8 (UniProt O00217),-0.07,-0.122,-0.003,-0.147,-0.15,-0.069,-0.028,0.081,0.01,0.018,0.021,-0.182,0.143,-0.027,0.055,-0.168,-0.011,0.021,-0.043,-0.158
NFX1 (UniProt Q12986),-0.152,0.133,-0.141,0.102,0.203,0.079,0.037,-0.012,0.112,0.004,-0.024,-0.232,-0.315,0.09,0.172,0.21,-0.008,-0.164,0.293,-0.202
NUP205 (UniProt Q92621),0.015,0.01,0.009,-0.08,-0.014,0.058,-0.011,-0.008,-0.03,-0.01,0.001,-0.054,0.002,-0.019,0.018,-0.17,0.025,0.094,0,-0.018
NOP58 (UniProt Q9Y2X3),-0.124,0.528 (active),0.044,0.229,-0.035,-0.096,0.039,-0.028,0.054,0.049,0.006,0.047,-0.061,0.242,0.004,0.121,0.025,-0.001,0.098,0.103
NDUFS7 (UniProt O75251),-0.009,-0.108,-0.036,-0.112,0.039,-0.106,-0.029,0.057,0.015,0.047,0.013,-0.109,0.029,-0.019,0.053,-0.108,-0.046,0.013,-0.02,-0.114
MSH3 (UniProt P20585),-0.074,0.005,0.036,-0.004,0.008,0.093,0.005,0,0.042,-0.006,-0.029,0.045,-0.031,0.047,0.07,-0.096,-0.003,0.024,0.035,0.088
